Tg IFNy HTS: T. gondii growth inhibition with IFN-gamma, primary screen, cell-based | Toxoplasma gondii growth in IFN-gamma-treated host cells; active compounds read low | activity change, negative = inhibition, % (test concentration not listed) | actives 3.8% (n = 69,000) | AID 1259416, 2018; in the data active = activity change below about -70%, passing the limit was not always enough;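 note: host cells are HeLa cells infected with Toxoplasma gondii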
Starred values were filed as active, the others as inactive; i = inactive; ! = not confirmed by another sample. This is one part of a sample in which hits are shown more often than they occur.

SMILES	Tg IFNy HTS
COC(=O)c1ccccc1NS(=O)(=O)c1cc2c3c(c1)CCN3C(=O)CC2	117
N#CCSC1=Nc2ccccc2C2=NC(CCC(=O)NCc3ccc(F)cc3)C(=O)N12 (centres undefined)	8
COc1ccc(-c2nc(N(C)c3ccc(F)cc3)c3ccccc3n2)cc1	-11
COc1ccc(CCNS(=O)(=O)c2cc3c4c(c2)c(C)cc(=O)n4CCC3)cc1OC	13
CN(Cc1ccoc1)c1ccc(-c2nccn2C)nn1	67
CCCNC(=O)c1cc2c(c(-c3cccc(-c4cc5ccccc5o4)c3)n1)[C@H](CCO)N(C(=O)NC(C)C)C2	-71*
COc1ccccc1-c1nc(C)c(-c2ccc(SCc3ccccc3)nn2)s1	-1
Cc1nn(CCC#N)c(C)c1Cc1c(Cl)cccc1Cl	-111*
Cc1c(NC(=O)c2cc3nc(-c4ccccc4)cc(C)n3n2)c(=O)n(-c2ccccc2)n1C	-86*
Cc1ccc(C)c(NC(=O)Cn2ncc3c(N4CCN(c5ccccn5)CC4)ncnc32)c1	-3
CC(=O)c1ccc2c(c1)[C@@H]1C=CC[C@@H]1[C@H](c1cc3c(cc1Br)OCO3)N2	-75*
Cc1cccc(Nc2nc(-c3nnc(-c4ccccc4)o3)nc3ccccc23)c1	0
COCCO[C@H]1CCN(c2ccc(C)nn2)[C@H]1Cc1cnn(C)c1	4
COC(=O)c1cc2n(n1)CCCN(C(=O)c1cc(C(C)C)on1)C2	0
Cc1c(C(=O)CSc2ccc(Cl)cc2)sc2ccc(Cl)cc12	-57
c1csc(CN2C[C@H]3CCCO[C@H]3[C@@H](N3CCCC3)C2)n1	0
CC(C)NC(=O)CN1C(=O)CCc2cc(S(=O)(=O)N3CCCCC3C)ccc21 (centres undefined)	36
Cc1nc2[nH]nc(C)n2c(=O)c1CC(=O)Nc1ncc(Cc2ccccc2F)s1	12
CC(C)C(N)=O	10
O=C(CC12CC3CC(CC(C3)C1)C2)N1CCN2CCCC2C1 (centres undefined)	-4
CN(C)CCN1CCO[C@@H]2CN(Cc3ccsc3)C[C@@H]21	-46
Cc1ccc(C(=O)N2CCN(c3nc(C)nc4sc5c(c34)CCCC5)CC2)cc1	-96*
O=C(NC1CCCC1)c1c(O)c2ccccc2[nH]c1=O	169
CS(=O)(=O)N1Cc2ccccc2C2(CCN(C3CCOCC3)CC2)C1	47
O=C(Cc1ccccc1)Nc1cccc(NC(=O)c2ccnnc2)c1	6
SMILES	Tg IFNy HTS
COc1ccc(-c2nnc(-c3nc(NCc4ccc(OC)cc4OC)c4ccccc4n3)o2)cc1	161
COc1cccc(-c2nc3c(s2)CN(S(=O)(=O)c2ccc(C)cc2)CC3)c1	-54
Cc1nccc(CN2CCN(S(=O)(=O)N3CCCCC3)CC2)n1	46
O=C(c1ccccc1F)N1CCCC2(COCCN(CC3CC3)C2)C1 (centres undefined)	-5
CC(=O)N1CCc2c(nc(N(C)C)nc2N(C)CC2CCCO2)C1 (centres undefined)	21
CC(C)COCC(CN(Cc1ccccc1)c1ccccc1)N1CCCC1 (centres undefined)	-76*!
C[C@@H]1CCCCO[C@@H](CN(C)C(=O)C2CCCCC2)[C@H](C)CN([C@H](C)CO)C(=O)c2cc(NS(=O)(=O)c3ccccc3)ccc2O1	21
COc1ccc2nc(NC(=O)COc3cccc(C)c3)sc2c1	-2
COc1ccc2c(c1)NC1(CCN(C(=O)Cc3ccc(Cl)cc3)CC1)c1cccn1-2	17
COCCc1noc(CN2C[C@@H]3C4CCC(CC4)[C@@H]3C2)n1	-4
CCn1c(-c2cc(NC(=O)c3cccnc3)n[nH]2)cc2cc(OC)ccc21	69
CO[C@@H]1CN(C)C(=O)c2cc(NC(=O)c3cnccn3)ccc2OC[C@H](C)NC[C@@H]1C	-35
COCCN1C(=O)N(Cc2ccccc2)C2(CCN(Cc3ccc4nsnc4c3)CC2)C1=O	15
CC(Cn1cncn1)n1ccnc1-c1cc2ccccc2[nH]c1=O (centres undefined)	4
C=CCn1c(=O)c(-c2nc(-c3ccc(SC)cc3)no2)c(O)c2ccccc21	26
Cn1cc(CN2C[C@H]3CCCO[C@H]3[C@H](NS(C)(=O)=O)C2)cn1	-2
CCc1nc(SCC(=O)N2c3ccccc3Sc3ccccc32)c2ccccc2n1	-82*
C=CCn1c(SCc2ccccn2)nc2c([nH]c3ccccc32)c1=O	30
Cn1c(CCc2nc3ccccc3[nH]2)nnc1SCc1ccc(C(C)(C)C)cc1	-14
COc1cccc(-c2nc3c(s2)CN(S(=O)(=O)c2ccc(CC(C)C)cc2)CC3)c1	-17
CCN1CCCc2cc(CN(C3CCCC3)S(=O)(=O)c3ccc4[nH]c(=O)ccc4c3)ccc21	-86*
C=CCn1c(=O)c(-c2nc(-c3ccccc3OCC)no2)c(O)c2ccccc21	25
CCOC(=O)c1c(NC(=S)NC(=O)c2ccccc2)sc(C)c1C	-73*
CN(C)C(=O)c1cc(-c2cnc(-c3ccnn3C)nc2)cn1C	-14
O=C(CSCc1ccccc1)NCCSCc1ccco1	-1
SMILES	Tg IFNy HTS
CC(CNc1nc(-c2nnc(-c3ccccc3)o2)nc2ccccc12)c1ccccc1 (centres undefined)	-115*
COc1cc(Nc2nc(-c3nnc(-c4ccccc4)o3)nc3ccccc23)cc(OC)c1OC	-125*
CCN1c2ccc(F)cc2C(=O)NC12CCN(C(=O)c1ccccc1OC)CC2	115
O=C(CCc1ccccc1)N1CCC(c2nnc3n2CCCCC3)CC1	-30
CN(C)S(=O)(=O)c1ccc2c(c1)cc(C(=O)NC1CCCCCCC1)n2Cc1ccncc1	-74*
Cc1oc(C2CCN(S(=O)(=O)c3ccc(F)c(F)c3)CC2)nc1C(=O)N(C)C	14
CCN1CCC2(CC1)OC(=O)C(C)=C2C(=O)Nc1ccc(CN2CCC(C)CC2)cc1	-4
Cn1nccc1C(=O)N1CCc2c([nH]c3ccccc23)C1c1ccc(Cl)cc1 (centres undefined)	-115*
Cc1ccc(S(=O)(=O)Nc2cnc3ccccc3c2)cc1	-53
CC/C(=C(\c1ccc(O)cc1)c1ccc(OCCN(C)C)cc1)c1ccccc1	-98*
COc1cccc(C)c1NC(=O)c1cccc(CN2CCC[C@@H]2C(N)=O)c1	0
O=S(=O)(c1cccs1)N1CCC2(CC1)NCCN=C2NCc1cccc(F)c1	20
CN(CCc1cn[nH]c1)C(=O)c1coc(COc2cccc(F)c2F)n1	5
COC(=O)c1ccc2nc(N)sc2c1	-28
Cc1ccc(C(=O)N2CCC(c3nnc(-c4cnc(C)cn4)o3)CC2)cc1	0
Cc1oc(-c2ccc(C(=O)NCCN3CCOCC3)cc2)nc1CN1CCc2ccccc21	55
COc1ccc(-c2nc(C)c(CCNC(=O)c3cccc(C)c3)s2)cc1	i
